This is part of a sample that, as a whole, favours compounds with a hit. Of some 83,000 tested, about 20% had one in any assay.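 Assay: single dose, 48 h. Readout: percent growth (0 = no net growth; negative = cell death). Active: <10.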 A number with no mark means an inactive call. Calls of active or inactive are those of the source.
Columns and labels:
Experiment in all cases: NCI-60 one-dose screen, 48 h (100 = growth as untreated, 0 = no growth, -100 = all killed)
Settings in all cases: 10 µM unless noted
SR leukemia = test system: SR leukemia
RPMI-8226 leukemia = test system: RPMI-8226 leukemia
OVCAR-8 ovarian = test system: OVCAR-8 ovarian
OVCAR-5 ovarian = test system: OVCAR-5 ovarian
OVCAR-4 ovarian = test system: OVCAR-4 ovarian
SK-OV-3 ovarian = test system: SK-OV-3 ovarian
IGROV1 ovarian = test system: IGROV1 ovarian
OVCAR-3 ovarian = test system: OVCAR-3 ovarian
NCI/ADR-RES ovarian = test system: NCI/ADR-RES ovarian
T-47D breast = test system: T-47D breast
BT-549 breast = test system: BT-549 breast
MDA-MB-435 melanoma = test system: MDA-MB-435 melanoma
SW-620 colon = test system: SW-620 colon
MCF7 breast = test system: MCF7 breast
HCT-116 colon = test system: HCT-116 colon
HCC-2998 colon = test system: HCC-2998 colon
KM12 colon = test system: KM12 colon
HS 578T breast = test system: HS 578T breast

| Structure (SMILES) | growth (SR leukemia) | growth (RPMI-8226 leukemia) | growth (OVCAR-8 ovarian) | growth (OVCAR-5 ovarian) | growth (OVCAR-4 ovarian) | growth (SK-OV-3 ovarian) | growth (IGROV1 ovarian) | growth (OVCAR-3 ovarian) | growth (NCI/ADR-RES ovarian) | growth (T-47D breast) | growth (BT-549 breast) | growth (MDA-MB-435 melanoma) | growth (SW-620 colon) | growth (MCF7 breast) | growth (HCT-116 colon) | growth (HCC-2998 colon) | growth (KM12 colon) | growth (HS 578T breast) [%] |
| --- | --- | --- | --- | --- | --- | --- | --- | --- | --- | --- | --- | --- | --- | --- | --- | --- | --- | --- |
| COc1cc(-c2nn(-c3ccc(C)cc3)cc2C(=O)O)ccc1O | 85.3% | 90.9% | 98.9% | 113% | 109% | 94% | 94.2% | 93.4% | 94.5% | 89.5% | 103% | 87.3% | 103% | 93.4% | 99.7% | 92.5% | 64.7% | – |
| N#Cc1nnn(-c2ccc(S(N)(=O)=O)cc2)c1NCC(=O)c1ccccc1 | 90.7% | 87.5% | 91.6% | 108% | 89.8% | 91.9% | 99.5% | 106% | 105% | 95.4% | 98% | 91.8% | 97.2% | 93.3% | 95% | 112% | 99.4% | – |
| COc1cc2c(cc1O)CC[C@@H]1[C@@H]2CC[C@]2(C)[C@@H](NCCN(C)C)CC[C@@H]12 | -67.2% (active) | -59.9% (active) | -79% (active) | -84% (active) | -63.3% (active) | -90% (active) | -74.8% (active) | -88.3% (active) | -85.9% (active) | -64.5% (active) | -84.3% (active) | -78.9% (active) | -80.4% (active) | -75.8% (active) | -90.6% (active) | – | -82.4% (active) | – |
| N#Cc1cnn(-c2nc3c(Cl)cccc3s2)c1N | 89.9% | 95.7% | 80.8% | 108% | -4.16% (active) | 78.1% | 84% | 98.1% | 82% | – | 90.4% | 87.1% | 94.7% | 68.1% | 61.7% | 91.1% | 88.7% | 84.2 |
| CN(C)c1ccc(N=Nc2ccccn2)c(O)c1 | 3.79% (active) | 16.2% | 16% | 68.6% | 28.3% | 19.5% | 14.9% | 33.2% | 12.4% | 31.4% | 37% | 33.1% | 26.5% | 17.3% | 24.7% | 33.6% | 24.5% | – |
| OCCNc1nccc(N2CCN(c3ccnc4cc(Cl)ccc34)CC2)n1 | 17.4% | 89.3% | 94.6% | 102% | 77.5% | 85.2% | 55.7% | 81.1% | – | 69% | 68.3% | 7.31% (active) | 44.4% | 34.2% | 47.1% | 86.4% | 60.8% | 92.1 |
| COc1ccc(-c2cc(=O)c3c(OC)c4ccoc4cc3o2)cc1 | 82.4% | 102% | 99.2% | 93.6% | 109% | 112% | 113% | 106% | 96.2% | 87.2% | 113% | 89.6% | 93.2% | 98% | 98% | 106% | 100% | – |
| Cc1cc(N2CCN(c3ccnc4cc(Cl)ccc34)CC2)nc(N2CCOCC2)n1 | 80.8% | 59% | 96.2% | 108% | 77.8% | 88.3% | 97.7% | 85.9% | – | 46.9% | 86% | 88.7% | 101% | 75.1% | 70.3% | 89% | 85.6% | 95.7 |
| O=C(CCCCC(=O)N/N=C\c1ccccc1O)N/N=C\c1ccccc1O | 19.7% | 50.2% | 41.7% | 59% | 70.3% | 40.3% | 27.2% | – | 41.6% | 35.5% | 38.4% | – | 34.2% | 27.5% | 25.5% | 21.4% | 33.6% | 71 |
| COc1ccc(-n2nc(C)c3c(Nc4ccc(NC(=O)Nc5ccc(Cl)c(C(F)(F)F)c5)cc4)ncnc32)cc1 | 20.8% | 0.105% (active) | 5.05% (active) | 4.07% (active) | 20.8% | 1.72% (active) | 18.6% | 5.65% (active) | 1.32% (active) | 1.89% (active) | 17.2% | -9.88% (active) | 14.3% | 1.4% (active) | 7.03% (active) | 15.6% | 6.08% (active) | – |
| COc1ccc(-c2n[nH]nc2-c2csc3ccccc23)cc1OC | 21.3% | 34.8% | 36.9% | 66.2% | 49% | 14.2% | 48.8% | 11.9% | 13.5% | 28.5% | 16.9% | -31.8% (active) | 21.3% | 17.1% | 22.4% | 72.1% | 27.6% | – |
| CC[C@]1(O)C[C@@H]2CN(CCc3c([nH]c4ccccc34)[C@@](C(=O)OC)(c3cc4c(cc3OC)N(C)[C@H]3[C@@](O)(C(N)=O)[C@H](O)[C@]5(CC)[C@@H]6C[C@@H]6CN6CC[C@]43[C@@H]65)C2)C1 | 12.1% | 13.8% | 15.9% | 52.2% | 52% | 14.8% | 36.5% | 6.81% (active) | 9.52% (active) | 92.9% | 11.5% | -40% (active) | 26.7% | 18.9% | 6.89% (active) | 24.9% | 11.9% | – |
| CC(C)CSc1nc(N)nc2c1ncn2C1OC(CO)C(O)C1O (stereo unspecified) | 111% | 103% | 110% | 93% | 109% | 103% | 93.4% | 116% | 103% | 106% | – | 91% | 94.4% | 99.5% | – | 102% | 96.7% | 103 |
| COc1ccc(C(=O)c2sc3nc4c(c(-c5cccnc5)c3c2N)CCCC4)cc1OC | 37.8% | 4.67% (active) | 85% | 86.4% | 74% | 104% | 117% | 89.9% | 89.3% | – | 74.6% | 91.7% | 107% | 90.2% | 88.2% | 110% | 76.3% | 65.8 |
| CCOc1cc2c(cc1OCC)C(c1cc(OC)c(O)cc1Cl)NCC2 (stereo unspecified) | 98.7% | 94% | 90.8% | 85.9% | 89.2% | 103% | 90.5% | 98.6% | – | 85.4% | 102% | 77.5% | 99.3% | 93.5% | 76.3% | 63.2% | 88.9% | 106 |
| CN(C)CCCNc1c2ccccc2nc2ccccc12 | 86.9% | 100% | 92% | 97.9% | 87.4% | 95.8% | 97.5% | 103% | – | 68.5% | 72.6% | 96.1% | 103% | 92% | 99% | 107% | 97.3% | 75.7 |
| COc1cc(Nc2cc(C)nc(N3CCN(c4ccnc5cc(Cl)ccc45)CC3)n2)cc(OC)c1 | -4.09% (active) | -13.5% (active) | 12.7% | 24.8% | 34.5% | 15.4% | -22.9% (active) | 6.15% (active) | – | 8.17% (active) | 41.8% | -2.88% (active) | 15.9% | 5.32% (active) | 2.14% (active) | 7.77% (active) | 3.72% (active) | 18.2 |

Reference: PubChem BioAssay (NCI)
